Drawing on PubChem BioAssay (Tox21), this text covers outcome and Potency for eight molecules.

Test [1] can be described thus: qHTS assay to identify small molecule antagonists of the glucocorticoid receptor (GR) signaling pathway - cell viability counter screen (AID 720693). Further: nearly all actives have a fitted effect of over 55% in size. On the technique in general: In qHTS, concentration-response curves come from the screen itself.
Test [2] is described as follows: qHTS assay for identifying genotoxic compounds that show differential cytotoxicity against isogenic chicken DT40 cell lines with known DNA damage response pathways - wild type cell line (AID 743012). Further: nearly all actives have a fitted effect of over 60% in size. Further: potency means the concentration at half of the fitted maximal effect. The gist of the method: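 Quantitative HTS on parental DT40 cells: 40 h compound treatment at 37 C/5% CO2, with viability then determined by CellTiter-Glo luminescence. Values serve as the DNA repair-proficient reference for differential cytotoxicity.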

The nature of test [3]: qHTS assay for identifying genotoxic compounds that show differential cytotoxicity against isogenic chicken DT40 cell lines with known DNA damage response pathways - Rev3 mutant cell line (AID 743014). Further: nearly all actives have a fitted effect of over 55% in size. Further: potency means the concentration at half of the fitted maximal effect.
The nature of test [4]: qHTS assay for identifying genotoxic compounds that show differential cytotoxicity against isogenic chicken DT40 cell lines with known DNA damage response pathways - Rad54/Ku70 mutant cell line (AID 743015). Further: nearly all actives have a fitted effect of over 60% in size.
Test [5] in a line: qHTS assay to identify small molecule antagonists of the androgen receptor (AR) signaling pathway - cell viability counter screen (AID 743033; further: nearly all actives have a fitted effect of over 45% in size).
Test [6] in a line: qHTS assay to identify small molecule antagonists of the androgen receptor (AR) signaling pathway using the MDA cell line - cell viability counter screen (AID 743041; further: nearly all actives have a fitted effect of over 45% in size). The essentials: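 MDA-kb2 AR-luc cells (MMTV-luciferase, AR/GR responsive) treated with compounds plus R1881 agonist for 16 h at 37C. CellTiter-Fluor added at 15.5 h; fluorescence read after 30 min in the same wells.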

Test [7] in a line: qHTS assay to identify small molecule antagonists of the thyroid receptor (TR) signaling pathway - cell viability counter screen (AID 743064). Further: nearly all actives have a fitted effect of over 50% in size. The gist of the method: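 In-well cytotoxicity read by CellTiter-Fluor (30 min, 37 C) following 23.5 h exposure of GH3 cells bearing a TRE-luciferase sensor. Compounds were added alongside 1 nM (final) T3 to drive TR transactivation.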

The nature of test [8]: qHTS assay to identify small molecule antagonists of the thyroid receptor (TR) signaling pathway (AID 743065). Further: series mostly up to about 70 µM; nearly all actives have a fitted effect of over 55% in size. The essentials:
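GH3.TRE-Luc rat pituitary cells (two TREs driving luciferase) were dosed with compound, then stimulated with 1 nM T3 (final) for 23.5 h at 37 C. ONE-Glo luminescence was the read-out, with CellTiter-Fluor fluorescence as the cytotoxicity counter-screen.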

For test [9], the system named is thyroid hormone receptor (rat, GH3 cells). Description: qHTS assay to identify small molecule agonists of the thyroid receptor (TR) signaling pathway (AID 743066; calls by dose curve).
Test [10] addresses Estrogen receptor (Homo sapiens) (UniProt P03372). The test is described as follows: qHTS assay to identify small molecule antagonists of the estrogen receptor alpha (ER-alpha) signaling pathway (AID 743069; active means well fitted curve in the direction sought with a large enough effect in the signal ratio in the repeat runs, not every such curve was filed as active; the % refers to the signal ratio). The essentials:
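HEK293 ER-alpha-UAS-bla GripTite cells, held overnight in 2% charcoal-stripped FBS, 5,000 cells/well, preincubated 4 h, then compound plus 17beta-estradiol for 18 h at 37C. Beta-lactamase read by LiveBLAzer B/G FRET substrate, 2 h at room temperature.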

The nature of test [11]: qHTS assay to identify small molecule antagonists of the estrogen receptor alpha (ER-alpha) signaling pathway - cell viability counter screen (AID 743074; calls by dose curve;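 further: HEK293 cells carrying ER-alpha-UAS-bla reporter stimulated with 17beta-estradiol; nearly all actives have a fitted effect of over 45% in size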).
Test [12] deals with Estrogen receptor (Homo sapiens) (UniProt P03372). The test is described as follows: qHTS assay to identify small molecule agonists of the estrogen receptor alpha (ER-alpha) signaling pathway (AID 743075; calls by dose curve).
Test [13] shares this target. Description: qHTS assay to identify small molecule agonists of the estrogen receptor alpha (ER-alpha) signaling pathway using the BG1 cell line (AID 743079). Further: nearly all actives have a fitted effect of over 20% in size.
A short description of test [14]: qHTS assay to identify small molecule antagonists of the estrogen receptor alpha (ER-alpha) signaling pathway using the BG1 cell line (AID 743080; calls by dose curve;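 further: BG1 cells stimulated with 17beta-estradiol alongside compound; series mostly up to about 70 µM; nearly all actives have a fitted effect of over 25% in size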). The gist of the method: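 Luciferase inhibition measured with ONE-Glo after 30 min at RT in BG1Luc4E2 cells given test compounds and 17beta-estradiol for 21.5 h at 37 C; CellTiter-Fluor viability read in the same wells beforehand.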

A short description of test [15]: qHTS assay to identify small molecule antagonists of the estrogen receptor alpha (ER-alpha) signaling pathway using the BG1 cell line - cell viability counter screen (AID 743081).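 Further: compound given together with 17beta-estradiol as the ER stimulus; series mostly up to about 70 µM; nearly all actives have a fitted effect of over 45% in size.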
The next test addresses Aromatase (Homo sapiens) (UniProt P11511). The test is described as follows: qHTS assay to identify aromatase inhibitors (AID 743083). Further: series mostly up to about 70 µM; nearly all actives have a fitted effect of over 55% in size.
Test [16] has as its target Androgen receptor (Homo sapiens) (UniProt P10275). The test is described as follows: qHTS assay to identify small molecule antagonists of the androgen receptor (AR) signaling pathway (AID 743035; active means well fitted inhibition curve with a large enough effect in the signal ratio in the repeat runs, not every such curve was filed as active; the % refers to the signal ratio). The gist of the method: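 Cell line: GeneBLAzer AR-UAS-bla GripTite (HEK293). Stimulus: R1881 added after compound. Exposure: 16 h, 37C, 5% CO2. Readout: LiveBLAzer B/G FRET fluorescence after 2 h at room temperature.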

For test [17] the target is unchanged. The test is described as follows: qHTS assay to identify small molecule agonists of the androgen receptor (AR) signaling pathway (AID 743036; active means well fitted activation curve with a large enough effect in the signal ratio in the repeat runs, with a control signal flat, not every such curve was filed as active; the % refers to the signal ratio). The essentials:
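Activation was read as beta-lactamase FRET signal from LiveBLAzer B/G substrate, added for 2 h at room temperature. Before that, GeneBLAzer AR-UAS-bla GripTite (HEK293) cells had 16 h compound exposure at 37C.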

For test [18] the target is unchanged. Description: qHTS assay to identify small molecule agonists of the androgen receptor (AR) signaling pathway using the MDA cell line (AID 743040; further: nearly all actives have a fitted effect of over 20% in size). The essentials: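 MDA-kb2 breast carcinoma cells carrying MMTV-luciferase (responsive to AR and GR), plated 5 h then treated 16 h with compounds at 37C, 0% CO2. Read-out was ONE-Glo luminescence after 30 min at room temperature.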

For test [19] the target is unchanged. The test is described as follows: qHTS assay to identify small molecule antagonists of the androgen receptor (AR) signaling pathway using the MDA cell line (AID 743042; further: nearly all actives have a fitted effect of over 55% in size). The gist of the method: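 MDA-kb2 breast carcinoma cells carrying MMTV-luciferase (AR/GR responsive) were co-treated with compounds and the agonist R1881 for 16 h at 37C. Inhibition read as ONE-Glo luminescence; CellTiter-Fluor fluorescence measured in parallel for cytotoxicity.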

Inconclusive results are not listed. Activity calls are given as the source filed them. Unless noted, the call rests on the fitted dose curve; in most records, active means well fitted curve in the direction sought with a large enough effect in the repeat runs; inconclusive means weak or mixed curves; inactive means no such curve, though single readings can be large; an effect the other way counts as inactive or inconclusive.

Sequence of Estrogen receptor (Homo sapiens) (P03372 whole entry, looked up): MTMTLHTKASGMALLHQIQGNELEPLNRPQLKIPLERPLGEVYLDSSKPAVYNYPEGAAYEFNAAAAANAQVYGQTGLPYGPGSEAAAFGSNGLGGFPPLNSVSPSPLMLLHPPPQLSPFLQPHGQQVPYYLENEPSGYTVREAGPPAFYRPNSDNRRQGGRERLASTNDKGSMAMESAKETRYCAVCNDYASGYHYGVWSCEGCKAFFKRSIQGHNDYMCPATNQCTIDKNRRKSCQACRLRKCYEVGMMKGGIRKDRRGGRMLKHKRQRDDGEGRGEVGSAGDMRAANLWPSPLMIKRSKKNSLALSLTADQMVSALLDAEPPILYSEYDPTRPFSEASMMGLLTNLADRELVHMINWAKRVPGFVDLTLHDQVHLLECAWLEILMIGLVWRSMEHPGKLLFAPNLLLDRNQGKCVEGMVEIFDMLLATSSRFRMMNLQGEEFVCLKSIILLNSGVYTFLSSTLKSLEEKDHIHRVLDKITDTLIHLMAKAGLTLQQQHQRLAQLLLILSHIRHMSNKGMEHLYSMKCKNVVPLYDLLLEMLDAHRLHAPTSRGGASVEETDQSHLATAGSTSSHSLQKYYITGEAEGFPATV
Sequence of Aromatase (Homo sapiens) (P11511 whole entry, looked up): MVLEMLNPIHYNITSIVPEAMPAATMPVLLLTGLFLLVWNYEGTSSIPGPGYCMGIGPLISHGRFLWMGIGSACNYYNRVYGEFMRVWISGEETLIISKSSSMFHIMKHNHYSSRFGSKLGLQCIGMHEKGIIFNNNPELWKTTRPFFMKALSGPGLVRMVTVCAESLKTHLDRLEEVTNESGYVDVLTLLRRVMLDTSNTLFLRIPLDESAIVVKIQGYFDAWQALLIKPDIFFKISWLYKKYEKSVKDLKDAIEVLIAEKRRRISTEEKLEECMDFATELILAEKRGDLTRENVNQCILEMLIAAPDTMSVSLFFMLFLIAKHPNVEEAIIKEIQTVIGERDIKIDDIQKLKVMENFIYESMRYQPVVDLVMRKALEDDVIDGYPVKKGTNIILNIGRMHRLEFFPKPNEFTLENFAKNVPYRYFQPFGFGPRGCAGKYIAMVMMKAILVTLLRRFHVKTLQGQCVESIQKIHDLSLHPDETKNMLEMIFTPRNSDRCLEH
Sequence of Androgen receptor (Homo sapiens) (P10275 whole entry, looked up): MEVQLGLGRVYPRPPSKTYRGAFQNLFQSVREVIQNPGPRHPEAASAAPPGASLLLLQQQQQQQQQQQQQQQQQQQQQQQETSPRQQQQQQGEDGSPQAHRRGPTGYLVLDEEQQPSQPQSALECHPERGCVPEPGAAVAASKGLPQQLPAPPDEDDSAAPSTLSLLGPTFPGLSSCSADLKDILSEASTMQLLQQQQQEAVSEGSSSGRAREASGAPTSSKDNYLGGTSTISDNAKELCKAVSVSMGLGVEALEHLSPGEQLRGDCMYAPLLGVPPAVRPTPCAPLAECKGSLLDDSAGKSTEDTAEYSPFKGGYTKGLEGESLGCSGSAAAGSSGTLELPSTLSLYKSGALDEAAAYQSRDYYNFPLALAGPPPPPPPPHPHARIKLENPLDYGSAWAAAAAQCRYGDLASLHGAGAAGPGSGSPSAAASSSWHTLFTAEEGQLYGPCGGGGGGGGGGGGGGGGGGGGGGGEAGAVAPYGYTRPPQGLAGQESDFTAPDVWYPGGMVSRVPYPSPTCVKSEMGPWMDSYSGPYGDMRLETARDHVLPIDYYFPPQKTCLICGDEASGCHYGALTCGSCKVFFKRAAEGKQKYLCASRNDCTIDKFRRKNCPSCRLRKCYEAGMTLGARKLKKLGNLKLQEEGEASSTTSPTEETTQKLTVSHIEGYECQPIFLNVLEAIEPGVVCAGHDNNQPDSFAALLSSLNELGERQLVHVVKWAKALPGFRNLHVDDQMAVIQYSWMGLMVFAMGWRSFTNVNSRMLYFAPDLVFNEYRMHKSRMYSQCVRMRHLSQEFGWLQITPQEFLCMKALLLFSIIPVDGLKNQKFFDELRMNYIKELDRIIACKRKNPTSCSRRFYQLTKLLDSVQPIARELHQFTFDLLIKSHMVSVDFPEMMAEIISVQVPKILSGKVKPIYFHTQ

For the molecule `CNC(=O)Oc1ccccc1OC(C)C`, the call in test [1], in test [5], in [6], in [9] and in [15] was inactive. The Potency result in test [2], in test [3], in test [4], in [7], in [8] and in [10] was “inactive” throughout. The Potency result (in test [11]; in test [12]; in test [13]; in [14]; in the test with Aromatase (Homo sapiens)) was “inactive” throughout.

For `CCCN(CCC)N=O`, the call in test [1], in [5], in test [6], in [9] and in test [15] was inactive. Also, the Potency entry in [2], in [3], in [4], in [7], in test [8] and in [10] was “inactive” each time. Moreover, the Potency result (in test [11]; in test [12]; in test [13]; in [14]; with Aromatase (Homo sapiens)) was “inactive” throughout.

As for `O=C(O)c1ccccn1`, the call in test [1], in test [5], in test [6], in test [9] and in [15] was inactive. The Potency entry in test [2], in test [3], in [4], in [7], in [8] and in test [10] was “inactive” each time. The Potency result (in test [11]; in [12]; in test [13]; in [14]; with Aromatase (Homo sapiens)) was “inactive” throughout.

Consider `CCCCN(CC)C(=O)SCCC`, for which the result in test [1], in test [5], in test [17], in test [18], in test [6] and in test [19] was inactive. Moreover, the call in [9] and in [15] was inactive. Further, the Potency entry in [2], in test [3], in test [4], in test [16], in test [7] and in test [8] was “inactive” each time. Moreover, the Potency result (in test [10]; in test [11]; in test [12]; in test [13]; in test [14]; with Aromatase (Homo sapiens)) was “inactive” in each case.

Consider `c1ccc(OP(Oc2ccccc2)Oc2ccccc2)cc1`, for which the molecule was classed as inactive in [1], in [5], in test [6], in [9] and in test [15]. The Potency entry in test [3], in test [4], in test [7], in [8], in [10] and in [11] was “inactive” throughout. The Potency result (in test [12]; in test [13]; in test [14]; with Aromatase (Homo sapiens)) was “inactive” throughout.

Consider `Cc1[nH]c(=O)n(C(C)(C)C)c(=O)c1Cl`, for which the outcome in test [1], in test [5], in test [17], in test [18], in [6] and in test [19] was inactive. The molecule was classed as inactive in test [9] and in test [15]. For the same molecule, the Potency result in test [3], in test [4], in test [16], in [7], in [8] and in [10] was “inactive” in each case. In addition, the Potency result (in [11]; in [12]; in test [13]; in [14]; in the test with Aromatase (Homo sapiens)) was “inactive” throughout.

`COC(=O)NC(=S)Nc1ccccc1NC(=S)NC(=O)OC`: the molecule was called inactive in test [1], in test [5], in test [6], in [9] and in [15]. In addition, the Potency in test [2] and in test [3] was 61.1 µM (active) throughout. For the same molecule, the Potency result in test [7], in test [8], in test [10], in [12], in test [13] and in [14] was “inactive” each time. In the test with Aromatase (Homo sapiens), the Potency entry was “inactive”.

Consider `Oc1ccccc1Cl`, for which the call in test [1], in [5], in test [6], in test [9] and in [15] was inactive. Also, the Potency entry in [2], in test [3], in [4], in [7], in [8] and in test [11] was “inactive” in each case. Besides, in the test with Aromatase (Homo sapiens), the Potency result is “inactive”.
